Shown are actives, neighbours in structure and some others; about 3.7% of the full set was active somewhere.
WRN helicase inh: blocks human WRN helicase | WRN helicase unwinding, fluorescent forked duplex, kinetic | Potency, µM (doses to about 114 µM), most hits filed as inhibitors | 0.46% of 360,000 active | AID 651768; also: nearly all actives have a fitted effect of over 55% in size
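Primary qHTS, 1536-well format. 20 nM WRN + compound, 15 min RT; start with 100 nM forked fluorophore/quencher duplex, 2 mM ATP (final); kinetic read ex 525/em 598 nm.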
FEN1 inh: inhibitors of human flap endonuclease 1; 0.35% of 390,000 active; Recombinant FEN1 flap cleavage, fluorescence, 15 min; Potency, µM (doses to about 114 µM), actives largely listed as inhibitors; P39748; also: nearly all actives have a fitted effect of over 65% in size
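Recombinant FEN1 (10 nM) was preincubated with pin-transferred compounds for 15 min at room temperature, then flap DNA substrate (50 nM final) was added. Plates were read at 0 and 15 min, and normalized concentration–response data were fitted to a four-parameter Hill equation.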
VDR inhibitor: inhibitors of human vitamin D receptor | P11473 | VDR-SRC2-3 peptide fluorescence polarization, 2 h | Potency, µM, most hits filed as inhibitors | 0.93% of 400,000 active | AID 504847
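Compounds are added to VDR with labelled SRC2-3 coactivator peptide and held 2 h at room temperature. Inhibition of the VDR–peptide interaction is then read as a change in fluorescence polarization.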
PLK1 PBD inh: inhibitors of human PLK1 polo-box domain binding. P53350. Plk1 PBD binding of FITC phosphopeptide, fluorescence polarization. Potency, µM, most hits filed as inhibitors. 2.8% of 360,000 active; also: series mostly up to about 57 µM; nearly all actives have a fitted effect of over 65% in size
PI5P4Ka inh: PI5P4K alpha (human) kinase inhibition | P48426 | max response, % | 1.2% of 330,000 active | PI5P4Kalpha enzyme, ADP-Glo luminescence, 60 min; active compounds read low; active = max response of -50% or lower; inconclusive = between -30% and -50%; inactive = -30% or higher; also: value at the top dose of about 77 µM
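ADP-Glo luminescence end-point after a 60 min room-temperature kinase reaction. PI5P4Kalpha and substrate in HEPES pH 7.4 buffer with EGTA, 0.1% CHAPS and 5% DMSO; ATP at 5 microM final.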
TCR activator: activators of T cell receptors; 330,000 tested, under 10 active; Potency, µM (titrated, usually from 9.22 µM), most hits filed as activators; AID 504894; primary human leukocytes, anti-CD3, IL-2 HTRF, 48 h
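IL-2 release read by HTRF sandwich (Eu cryptate donor, d2 acceptor, 665 nm emission) after 48 hr exposure of primary human leukocytes to compound together with anti-CD3 beads in the absence of co-stimulatory signals.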
A number is an active result; - = inactive; ? = inconclusive; . = no result given; [ ] = another dose, or the depositor's remark. Unless noted, calls follow the shape of the dose curve; as a rule, active = well fitted curve in the direction sought with a large enough effect; inconclusive = small, poorly fitted or top-dose-only effect, or another doubt; inactive = no such curve, though single readings can be large; an effect the other way counts as inactive or inconclusive.

SMILES | WRN helicase inh | FEN1 inh | VDR inhibitor | PLK1 PBD inh | PI5P4Ka inh | TCR activator
CCC(=O)Nc1ccc(Cl)c(NC(=O)c2cccc(OC)c2)c1 | - | - | - | - | - | -
CCN(C(=O)CN1C(=O)/C(=C/c2ccccc2)SC1=S)C1CCS(=O)(=O)C1 (configuration not stated) | - | - | - | - | - | -
CCN(CC)c1cccc(OC2=NS(=O)(=O)c3ccccc32)c1 | - | - | - | 3.4µM | - | -
O=S(=O)(c1ccccc1)c1nc(-c2ccc(F)cc2)oc1NCC1CCCO1 (configuration not stated) | - | - | - | - | - | -
S=c1[nH]nc(-c2cc(-c3ccccc3)n[nH]2)n1/N=C/c1cccc(Cl)c1 | 50µM | ? | - | ? | - | -
Cc1ccc(C(C2=C(O)CC(C)(C)CC2=O)C2C(=O)CC(C)(C)CC2=O)o1 (configuration not stated) | ? | - | 50µM | 6µM | - | -
COc1cccc(NC(=O)Nc2cc(C(=O)NC(C)C)ccc2N2CC3CC(C2)c2cccc(=O)n2C3)c1 (configuration not stated) | - | - | - | 3.8µM | - | -
CCOc1cc(C(=O)NCCc2ccc(S(N)(=O)=O)cc2)cc(OCC)c1OCC | - | - | - | 30µM | - | -
COc1cccc(C2C(C(=O)Nc3cccnc3)=C(C)Nc3nc(SCc4ccccc4)nn32)c1 (configuration not stated) | . | - | - | . | . | .
Cn1c(=S)[nH]c2[nH]c(=O)cnc2c1=O | - | - | - | - | -52 | -
COc1ccccc1-c1cc(Nc2ccc(F)cc2)ncn1 | . | . | - | . | . | .
CC(C)(C)C(=O)N(Cc1nc2ccccc2c(=O)[nH]1)Cc1cccs1 | - | - | - | - | . | -
CC1C(=O)N(Cc2cn(Cc3ccco3)nn2)CCS(=O)(=O)N1Cc1ccc(-c2cccnc2)cc1 (configuration not stated) | 50µM | . | . | ? | ? | .
CCCCn1c(NS(=O)(=O)c2ccccc2)c(S(=O)(=O)c2ccc(C)cc2)c2nc3ccccc3nc21 | ? | - | 50µM | 27µM | - | -
O=C(CNC(=O)N1CC(=O)Nc2ccccc21)Nc1cc(Cl)ccc1Cl | -[11.6 µM] | 40µM | - | - | - | -
Cc1cccc(NC(=O)c2ccc3[nH]c(C)cc(=O)c3c2)c1 | . | - | - | . | . | .
O=c1[nH]c(-c2cccnc2)nc2ccccc12 | - | - | - | - | - | .
CC(C)N1CCc2c(sc(NC(=O)CN3C(=O)c4ccccc4C3=O)c2C(N)=O)C1 | - | - | - | - | - | -
C=CC(=O)Oc1ccc(N2Cc3ccccc3C2=O)cc1 | 56µM | - | ? | ? | - | -
COc1ccc(OC)c(-n2c(=S)[nH]c3c(sc(=S)n3-c3ccccc3C)c2=O)c1 | - | - | ? | ? | - | -
O=C(N/N=C/c1c(O)n(Cc2ccco2)c(=O)[nH]c1=O)c1ccccc1 | - | - | - | - | -67 | -
O=C(NNc1ccccc1[N+](=O)[O-])Nc1cccc(Cl)c1 | - | - | 79µM | 21µM | - | -
Nc1c(C=C2C=CC(=O)C=C2)c(=O)nc2sc(CC(=O)N3CCCC3)nn12 | -[11.6 µM] | - | - | - | - | -
COc1cc(/C=C2/C(=N)N3C(=NC2=O)SN=C3S(C)(=O)=O)ccc1OC(=O)c1ccco1 | -[11.6 µM] | ? | ? | ? | -66 | -
COc1ccc(OC)c(-c2nc3ccccc3nc2-c2ccccc2)c1 | - | - | - | - | - | -
SMILES | WRN helicase inh | FEN1 inh | VDR inhibitor | PLK1 PBD inh | PI5P4Ka inh | TCR activator
CC(=O)Nc1ccc(Sc2ccccc2C(=O)Nc2ccc(F)cc2)cn1 | - | - | - | 19µM | - | -
Cc1cccc(C(=O)NNS(=O)(=O)c2ccccc2[N+](=O)[O-])c1 | - | - | - | ? | - | -
O=C(CSCCc1ccccn1)Nc1ccccn1 | - | - | ? | ? | - | -
CCc1cc2ccc(C)cc2nc1SCC(=O)N1CCN(C(=O)c2ccco2)CC1 | - | - | 79.4µM | 23.8µM | - | -
Nc1ccc(N2CCCCC2)c(Cl)c1 | - | - | - | - | - | -
Cc1cc(NC(=O)CCCC(=O)NCc2ccccc2)no1 | - | - | - | - | - | -
CCCCC/C=C\C/C=C\CCCCCCCC(=O)NCCCC(=O)O | . | . | - | . | . | .
CC(C)n1c(SCC(=O)Nc2ccc(F)cc2)nc2c(oc3ccccc32)c1=O | . | - | - | . | . | .
COc1cc(/C=C2/C(=N)N3C(c4ccccc4)=CSC3=NC2=O)ccc1OCC(=O)O | -[11.6 µM] | ? | - | ? | -52 | -
COCCNC(=O)C(c1ccco1)N(C(=O)Cn1nnc2ccccc21)c1ccccc1C (configuration not stated) | - | - | - | - | - | -
O=C1NC(=S)S/C1=C\c1cc2ccccc2nc1N1CCCCC1 | -[11.6 µM] | - | - | 10.6µM | - | -
N/C(=C\C(=O)c1cc(Cl)ccc1O)C(Cl)(Cl)Cl | - | - | ? | 6.7µM | - | -
Cc1cc(C)cc(-n2ccnc2SCC(=O)Nc2nnc(C)s2)c1 | . | - | - | . | . | .
Nc1ccc2nn(-c3ccccc3)nc2c1 | - | - | - | 21.2µM | - | -
Cc1cc(C(F)(F)F)nn1Cc1n[nH]c(=S)n1Cc1ccccc1 | - | - | - | - | -53.9 | -
CCOC1=C/C(=C/c2c(N)n3nc(-c4ccccc4)sc3nc2=O)C=CC1=O | ? | - | - | - | -83.4 | -
Cc1cc(O)cc2c1O[C@](C)(CCC(=O)O)CC2 | . | - | . | . | . | .
CCCC(=O)Nc1cccc(-c2cn3c(C)csc3n2)c1 | . | - | - | . | . | .
Nc1nonc1-c1nc2ccccc2n1CC(=O)Nc1cccc(C(F)(F)F)c1 | . | - | - | . | . | .
CCCn1c(SCC(=O)Nc2nnc(C)s2)nnc1-c1ccoc1C | - | - | ? | 27µM | - | -
CC(C)c1ccc(S(=O)(=O)N2CCN(C(=S)NCc3ccco3)CC2)cc1 | - | - | ? | 21.2µM | ? | -
CC1=C(C(=O)Nc2cccc(C(F)(F)F)c2)C(c2ccccc2)n2ncnc2N1 (configuration not stated) | . | - | - | . | . | .
COc1cccc(-c2cncnc2Nc2ccc(F)cc2)c1 | . | . | 50.1µM | . | . | .
Cc1ccc(NC(=O)C2C(c3ccccc3)C2(Cl)Cl)c(C)c1 (configuration not stated) | - | - | ? | 21µM | - | .
Cc1cc(C)c2c(CC(=O)Nc3ccc(S(=O)(=O)Nc4nc(C)cc(C)n4)cc3)coc2c1 | . | - | - | . | . | .
SMILES | WRN helicase inh | FEN1 inh | VDR inhibitor | PLK1 PBD inh | PI5P4Ka inh | TCR activator
Cc1cnc(C=NNC(N)=S)c2cccc(N)c12 | ? | ? | ? | 23.8µM | -53.2 | -
CCOC(=O)C(=Cc1ccc(Br)cc1)C(=O)OCC | ? | - | 10µM | 16.8µM | - | -
COc1ccc(C)cc1NC(=O)CSc1nc(=O)n(Cc2ccco2)c2c1CCC2 | . | - | - | . | . | .
COC(=O)c1cc2occc2n1Cc1ccc(F)cc1Cl | . | - | - | . | . | .
Clc1ccccc1Cn1nnc2c(N3CCCC3)ncnc21 | - | - | - | - | . | -
O=C(Oc1ccc(C(=S)N2CCOCC2)cc1Br)c1ccccc1F | - | - | ? | 24µM | - | -
COc1cccc(C2=NOC(C(=O)Nc3cc(OC)c(OC)c(OC)c3)C2)c1 (configuration not stated) | - | - | - | - | . | .
